Results on 16 compounds are retold here after PubChem BioAssay.

As a reminder, the inhibition is the relative decrease from the control value, in per cent.

Activity calls are given as the source filed them. Unless noted, how the calls were made is not given here.

A short description of assay [1]: circadian clock period modulators, cell-based, LOPAC library, luminescence reporter (AID 2774).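 Further: values are relative to mean of DMSO wells on each plate.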 Particulars: circadian reporter cells, at 7 µM, actives lie on both sides.
Assay [2] is described as follows: viability rescue of complex I mutant cybrids, primary screen, cell-based, galactose medium, ATP luminescence (AID 1645843;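 active means z-score of at least 1.8 in each of two replicates, scored against plate mean and spread of sample wells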;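 further: positive z means more ATP and so rescue of galactose-driven cybrid death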). Particulars: complex I mutant cybrid cells, 72 h, stronger effect = higher value.
Assay [3] in a line: LFS_MB_P medulloblastoma growth inhibition, cell-based, chromothripsis tumors, cisplatin or BGB combos (AID 1671449; in the data active means inhibition above about 80%;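 further: cells exposed for 96 hours; 0% = vehicle DMSO and 100% = killing by high DMSO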). Particulars: LFS_MB_P medulloblastoma cells.
Assay [4] in a line: HDN33 neuroblastoma growth inhibition, cell-based, chromothripsis tumors, cisplatin or BGB combos (AID 1671450; in the data active means inhibition above about 80%;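 further: cells exposed to compound for four days; 0% = vehicle DMSO and 100% = cell killing by high DMSO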). The conditions noted are these: HDN33 neuroblastoma cells, stronger effect = higher value.
Assay [5] in a line: ICB984 medulloblastoma cell growth inhibition, synergistic combos for chromothripsis tumors, cisplatin or BGB combos (AID 1671451).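 Further: cells exposed for 96 hours before readout; 0% = vehicle DMSO and 100% = killing by high DMSO.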 Particulars: ICB984 medulloblastoma cells, drug combinations, stronger effect = higher value.
Assay [6] is described as follows: LFS_MB_1R medulloblastoma cell growth inhibition, synergistic combos for chromothripsis tumors, cisplatin or BGB combos (AID 1671452; in the data active means inhibition above about 80%;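 further: cells exposed for 96 hours before readout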). The conditions noted are these: LFS_MB_1R medulloblastoma cells, stronger effect = higher value.
Assay [7] can be described thus: HTB85 osteosarcoma cell growth inhibition, synergistic combos for chromothripsis tumors, BGB or cisplatin IC20 combos (AID 1671453; in the data active means inhibition above about 80%;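 further: cells exposed for 96 hours before readout; 0% = vehicle DMSO and 100% = high DMSO killing control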). Particulars: HTB85 osteosarcoma cells, drug combinations, stronger effect = higher value.
Assay [8] is described as follows: CRL2098 osteosarcoma cell growth inhibition, synergistic combos for chromothripsis tumors, BGB or cisplatin IC20 combos (AID 1671454; in the data active means inhibition above about 80%;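 further: cells exposed for 96 h before readout; 0% = vehicle DMSO and 100% = killing by high DMSO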). Particulars: CRL2098 osteosarcoma cells, drug combinations, stronger effect = higher value.
Assay [9] can be described thus: HD-MB03 medulloblastoma cell growth inhibition, synergistic combos for chromothripsis tumors, BGB or cisplatin IC20 combos (AID 1671455; in the data active means inhibition above about 83%;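 further: 0% = vehicle DMSO and 100% = high DMSO as cytotoxic control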). Particulars: HD-MB03 medulloblastoma cells, stronger effect = higher value.
Assay [10] can be described thus: UWB1.289 ovarian carcinoma cell growth inhibition, synergistic combos for chromothripsis tumors, BGB or cisplatin combos (AID 1671456; in the data active means inhibition above about 80%;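 further: cells exposed to compound for four days; 0% = vehicle DMSO and 100% = killing by high DMSO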). Particulars: UWB1.289 ovarian carcinoma cells, stronger effect = higher value.
The nature of assay [11]: LFS_MB_2R medulloblastoma cell growth inhibition, synergistic combos for chromothripsis tumors, cisplatin combos (AID 1671457; in the data active means inhibition above about 80%;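 further: cells exposed to compound for four days before readout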). The conditions noted are these: LFS_MB_2R medulloblastoma cells, stronger effect = higher value.
The nature of assay [12]: MDA-MB-436 breast carcinoma cell growth inhibition, synergistic combos for chromothripsis tumors, BGB or cisplatin combos (AID 1671458).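 Further: cells exposed for 96 hours; 0% = vehicle DMSO and 100% = killing by high DMSO.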 Particulars: MDA-MB-436 breast carcinoma growth inhibition, drug combinations, stronger effect = higher value.
Assay [13] is described as follows: UWB1.289_BRCA1 ovarian cancer growth, cell-based, BGB or cisplatin combinations (AID 1671459; in the data active means inhibition above about 80%). Particulars: UWB1.289 BRCA1 ovarian carcinoma, drug combinations, stronger effect = higher value.
Assay [14] in a line: human astrocyte viability loss, single and combined drugs, cytotoxicity control for chromothriptic childhood tumor combination screen, cell-based, BGB or cisplatin IC20 combos (AID 1671460; in the data active means inhibition above about 80%;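 further: cells exposed to compounds for 96 hours before viability readout; 0% = vehicle and 100% = killing control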). Particulars: Human astrocytes, drug combinations, stronger effect = higher value.
Assay [15] in a line: growth inhibition of BT084 medulloblastoma cells, cell-based, ICGC_MB145, cisplatin and BGB IC40 combos (AID 1671461; in the data active means inhibition above about 80%;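 further: cells exposed to drugs for 96 hours; 0% = vehicle DMSO and 100% = high DMSO full killing control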). Particulars: drug combinations, stronger effect = higher value.
The nature of assay [16]: growth inhibition of RCMB18 medulloblastoma cells, cell-based, cisplatin and BGB IC40 combos (AID 1671462; in the data active means inhibition above about 80%;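 further: cells exposed to compound for four days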). The conditions noted are these: stronger effect = higher value.
Assay [17] in a line: growth inhibition of CRL1545 osteosarcoma cells, cell-based, cisplatin and BGB IC20 combos (AID 1671464; in the data active means inhibition above about 80%;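 further: cells exposed to compound for 96 hours before readout; 0% = vehicle DMSO and 100% = high DMSO killing control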). The conditions noted are these: stronger effect = higher value.
Assay [18] is described as follows: antimalarial activity against Dd2 strain (AID 2302;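 active means growth inhibition above 50% at the single 2 µM test dose, taken to imply half-maximal potency below 2 µM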;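 further: 0% = DMSO untreated growth and 100% = chloroquine plus artemisinin killed control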). The conditions noted are these: P. falciparum Dd2 in RBCs, LDH growth readout, 72 h; at 2 µM; stronger effect = higher value.
The nature of assay [19]: HepG2 cytotoxicity, primary screen, cytotoxicity control for P. falciparum antimalarial project, cell-based, ATP luminescence (AID 2303;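 active means inhibition above 50%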;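 further: 0% = DMSO wells and 100% = digitonin-killed cells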). The conditions noted are these: HepG2 viability, 24-48 h, at 10 µM, stronger effect = higher value.
Assay [20] has as its target L-lactate dehydrogenase (Plasmodium falciparum (isolate CDC / Honduras)) (UniProt Q27743). Nature of the assay: PfLDH activity inhibition – cell lysate, 3D7 strain, counter-screen for P. falciparum growth inhibition project (AID 2304).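 Further: 0% = vehicle and 100% = reference inhibitor.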 Particulars: P. falciparum 3D7 crude extract, LDH APAD/NBT absorbance; at 2 µM; stronger effect = higher value. (A counterscreen serves to expose hits that act by an unwanted route or on another target.)

Assay [21] in a line: inhibition of 3D7 malaria parasite growth – strain 3D7 (AID 2306).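 Further: 0% = DMSO wells and 100% = chloroquine plus artemisinin control wells.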 Particulars: P. falciparum 3D7 erythrocytic growth, LDH absorbance, 72 h; at 2 µM; stronger effect = higher value.
[22] abbreviates: measured here: combination with BGB IC40, at 0.05 µM.
Setting [23] is: measured here: with BGB IC20 combination, at 0.5 µM.
The mark [24] stands for this setting: measured here: with cisplatin IC20 combination, at 0.5 µM.
The mark [25] stands for this setting: measured here: combination with cisplatin, at 0.5 µM.
Where [26] appears, read: measured here: combination with cisplatin, at 5 µM.

Chain of L-lactate dehydrogenase (Plasmodium falciparum (isolate CDC / Honduras)) (Q27743 whole entry, looked up): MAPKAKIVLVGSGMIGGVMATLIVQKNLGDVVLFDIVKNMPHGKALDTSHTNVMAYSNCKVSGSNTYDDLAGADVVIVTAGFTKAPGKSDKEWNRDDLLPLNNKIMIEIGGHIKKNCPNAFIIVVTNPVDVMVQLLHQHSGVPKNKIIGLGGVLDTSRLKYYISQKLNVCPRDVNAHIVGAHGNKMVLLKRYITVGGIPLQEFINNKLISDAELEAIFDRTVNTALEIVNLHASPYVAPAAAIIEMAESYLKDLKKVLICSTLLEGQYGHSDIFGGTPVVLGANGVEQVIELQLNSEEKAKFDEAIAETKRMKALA

As to `Nc1ncnc2c1ncn2C1OC2COP(O)(=S)O[C@@H]2[C@@H]1O` (stereo partly specified), the period change in assay [1] is -0.125 h (inactive).
Regarding `O=c1c2cc(F)ccc2ncn1Cc1cn2ccccc2n1`, in assay [2], the z-score was 0.245 (inactive).
`O=c1[nH]c(=O)n(C2OC(CO)C(O)C2O)cc1F` (stereo unspecified): the inhibition in assay [3] (at 0.5 µM, stronger effect = higher value) was -2.55% (inactive); in assay [3] (measured here: combination with BGB IC20, at 0.005 µM), -22.7%; in assay [3] (measured here: combination with BGB IC40, at 0.005 µM), -24.2%; in [3] (setting [22]) it was -0.747%; in [3] (measured here: combination with cisplatin, at 0.5 µM, stronger effect = higher value), -21.6%; in assay [3] (measured here: combination with cisplatin, at 5 µM, stronger effect = higher value), 22.1%. Further, the inhibition in assay [4] (BGB combo, at 5 µM) was 98.3%; in assay [4] (at 0.5 µM), 71.5% (inactive); in assay [4] (cisplatin combo, at 5 µM), 97.9%; in [4] (setting [23]), 69.4%; in assay [4] (setting [24]) it was 68.6%; in [4] (single agent, at 5 µM), 98.1%. Further, the inhibition is 26.6% in [5] (BGB IC20 combo, at 0.005 µM); 32% in [5] (BGB IC40 combo, at 0.005 µM); 86.4% in assay [5] (BGB IC40 combo, at 0.05 µM); -9.47% (inactive) in assay [5] (at 0.5 µM); 86.4% in assay [5] (cisplatin combo, at 0.05 µM); -24.4% in assay [5] (cisplatin combo, at 0.5 µM). The inhibition in [5] (cisplatin combo, at 5 µM) was -10.9%; in [5] (measured here: 5 uM single agent, at 5 µM), -6.81%; in assay [6] (at 0.5 µM) it was -13.3% (inactive); in [6] (setting [22]) it was -3.21%; in [6] (setting [25]) it was -2.35%; in [6] (setting [26]), 44.8%. For the same compound, the inhibition is 22% (inactive) in assay [7] (at 0.5 µM); -3.46% in assay [7] (measured here: with BGB IC20, at 0.5 µM); 59.1% in assay [7] (measured here: with BGB IC20, at 5 µM); 26.3% in assay [7] (measured here: with cisplatin IC20, at 0.5 µM); 57.2% in [7] (measured here: with cisplatin IC20, at 5 µM); 76.2% in assay [7] (single agent, at 5 µM). The inhibition was -23.1% (inactive) in assay [8] (at 0.5 µM); -14.1% in assay [8] (measured here: combination with BGB at IC20, at 0.5 µM); -20.6% in assay [8] (measured here: combination with cisplatin at IC20, at 0.5 µM); 66.9% (inactive) in [9] (at 0.5 µM); 71.1% in assay [9] (measured here: combo with BGB at IC20, at 0.5 µM); 54% in [9] (measured here: combo with cisplatin at IC20, at 0.5 µM). Further, the inhibition was 33.5% (inactive) in assay [10] (at 0.5 µM); -10.9% in assay [10] (measured here: inhibition with BGB combination, at 0.05 µM); 10.1% in [10] (measured here: inhibition with cisplatin combination, at 0.05 µM); -12.7% (inactive) in assay [11] (at 0.5 µM); -4.31% in assay [11] (setting [25]); 6.83% in assay [11] (setting [26]). In addition, the inhibition in assay [12] (at 0.5 µM) was 45.1% (inactive); in assay [12] (measured here: BGB combination, at 0.5 µM), 27.6%; in [12] (measured here: BGB combination, at 5 µM), 83.1%; in assay [12] (measured here: cisplatin combination, at 0.5 µM) it was 39.9%; in assay [12] (measured here: cisplatin combination, at 5 µM), 86.1%; in assay [13] (BGB combination, concentration series, at 5 µM) it was 110%. In addition, the inhibition in assay [13] (at 0.5 µM) is 40.6% (inactive); in assay [13] (cisplatin combination, concentration series, at 5 µM), 118%; in [14] (at 0.5 µM) it was 57.3% (inactive); in assay [14] (measured here: combo with BGB IC20, at 0.5 µM) it was 56.2%; in assay [14] (measured here: combo with cisplatin IC20, at 0.5 µM), 38.9%; in [15] (at 0.5 µM) it was -22.9% (inactive). In addition, the inhibition in [15] (cisplatin combination, at 0.5 µM) was -18.4%; in assay [15] (cisplatin combination, at 5 µM), -1.49%; in [15] (measured here: BGB IC40 combination 0.05 uM, at 0.05 µM) it was 2.24%; in assay [15] (single agent, at 5 µM), 11.9%; in assay [16] (at 0.5 µM) it was 33.4% (inactive); in assay [16] (cisplatin combo, at 5 µM), 75.4%. For the same compound, the inhibition in [16] (measured here: BGB IC40 combination, at 0.05 µM) was 14.4%; in assay [16] (setting [25]), 45.3%; in assay [16] (single agent, at 5 µM), 63.7%; in assay [17] (at 0.5 µM), 82.5% (active); in assay [17] (setting [23]), 77.3%; in assay [17] (setting [24]), 85.1%. In addition, the inhibition in [17] (single agent, at 0.05 µM) is 57.8%; in assay [17] (single agent, at 5 µM), 99.7%.
`CN1CCC(N(C)CCC2CCOCC2)CC1`: in assay [2], the z-score is 0.38 (inactive).
For `CC(O)C(C)OC(=O)[C@@H]1C[C@@H]2c3cccc4c3c(cn4C(C)C)C[C@H]2N(C)C1` (stereo partly specified), the period change in assay [1] is 0.035 h (inactive).
In the case of `Oc1ccc2c3c1O[C@H]1[C@@H](O)CC[C@@]4(O)C(C2)N(CC2CCC2)CCC314` (stereo partly specified), the period change in assay [1] is -0.2 h (inactive).
For `COc1ccc(CN2CCN(C)C(CCO)C2)c(OC)c1OC` (stereo unspecified), the z-score in [2] is -0.21 (inactive).
`CC(C)[C@@]1(NC(=O)[C@@H]2C=C3c4cccc5[nH]cc(c45)C[C@H]3N(C)C2)O[C@@]2(O)[C@@H]3CCCN3C(=O)[C@H](Cc3ccccc3)N2C1=O`: in assay [1], the period change was 0.465 h (inactive).
Regarding `COc1ccc(CCN)cc1O`, the period change in assay [1] is 0.08 h (inactive).
With `CP(=O)(O)CCCN`, in assay [1], the period change was -0.005 h (inactive).
The same measure, in the same setting: the figure for `C[C@]12CC[C@H](OS(=O)(=O)O)CC1=CC[C@@H]1[C@@H]2CC[C@]2(C)C(=O)CC[C@@H]12` is -0.035 h (inactive); for `COc1cc(C[C@@H](C)N)c(OC)cc1I` it is -0.225 h (inactive).
On the same count and under the same terms, under `N[C@@H](Cn1cc(I)c(=O)[nH]c1=O)C(=O)O` stands -0.19 h (inactive).
The same measure, in the same setting: under `O=C(CCCN1CCC2(CC1)C(=O)N(CCc1ccc(N=C=S)cc1)CN2c1ccccc1)c1ccc(F)cc1` stands 0.03 h (inactive).
With `Cc1ccc(C[C@H](C)NC[C@H](O)c2cccc(C(F)(F)F)c2)cc1`, the growth inhibition in assay [18] was 54% (active); in assay [21], 100% (active). Moreover, the results for the inhibition in assay [19] and in assay [20] were 5% (inactive) and -1% (inactive), respectively.
For the compound `C[C@]12CC[C@H]3[C@@H](CCC4C[C@H](O)CC[C@@]43C)[C@@H]1CC[C@@H]2O` (stereo partly specified), the period change in [1] is 0.065 h (inactive).
